Source: publication PMC7819943, “Rice protein-binding microarrays: a tool to detect cis-acting elements near promoter regions in rice”
In all, about 35,000 sequences were measured (“fluorescence intensity (a.u.)”: median about 10,000, highest 2% from about 52,000 on). Only a selection was taken, and the highest values are over-represented in it overall.

Target: T1, OsWOX13 (Oryza sativa, UniProt Q5QMM3 1-267)
T1 sequence: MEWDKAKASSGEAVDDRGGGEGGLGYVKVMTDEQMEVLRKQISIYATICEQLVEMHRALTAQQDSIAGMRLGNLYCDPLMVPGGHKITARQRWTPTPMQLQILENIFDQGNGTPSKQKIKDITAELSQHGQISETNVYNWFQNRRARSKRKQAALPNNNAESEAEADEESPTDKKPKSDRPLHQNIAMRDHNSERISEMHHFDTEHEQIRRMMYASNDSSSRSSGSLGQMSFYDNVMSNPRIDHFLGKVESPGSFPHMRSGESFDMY
Test: protein-binding microarray (RPBM); PBS, 2% BSA, 51.3 ng/ul salmon testes DNA, 50 uM zinc acetate, 200 nM TF, 25 C, 1 h; high values mean tight binding
Details: protein: recombinant; tags: N-terminal polyhistidine and DsRed monomer fusion (pET32a); label: CyDye5-dUTP incorporated in the synthesized complementary strand; 3' TTTTT single-stranded linker to array surface; dsDNA, one strand shown
Summary of the method: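 For the binding signal, per-feature fluorescence intensity was read in arbitrary units on an Axon 4000B scanner. Before scanning, a 2% BSA-blocked custom Agilent array made double-stranded with Cy5-dUTP was washed after 1 h at 25 °C with 200 nM protein and 50 µM zinc acetate. The proteins were Ni–NTA-purified transcription factors with N-terminal polyhistidine and DsRed fusions, expressed in E. coli BL21-CodonPlus.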

Sequence	binding signal
CTAACTCAATGATTAAAATCTCGCCAGATCCCTCCTGCGTCGGAGTCACCTAGTGCAG	16700 fluorescence intensity (a.u.)
AATTAACGGAGGAAACTCCAATCAGATACGCAGACGGACACGGAGTCACCTAGTGCAG	8430 fluorescence intensity (a.u.)
GTTTAGCAAATCCAGCACCCATTATACAGACTTTCTATGCCGGAGTCACCTAGTGCAG	65500 fluorescence intensity (a.u.)
ATAGTATATGATGGATGAGATGGATGCATAGATGGATTGGCGGAGTCACCTAGTGCAG	3330 fluorescence intensity (a.u.)
GAGAAATGGTAATTTAGCATGCTTATATATTGAGGTTTAGCGGAGTCACCTAGTGCAG	8510 fluorescence intensity (a.u.)
TTATGATTTCAAGGTTAATGCTGCAGTTTCAAACAAGTTACGGAGTCACCTAGTGCAG	3480 fluorescence intensity (a.u.)
CATCCTCATTAACGGCAGATTAATACTATTTAGTCCATCTCGGAGTCACCTAGTGCAG	3220 fluorescence intensity (a.u.)
TTATTTAATTTAGAAAATTGGAGTTACCAGTTGTTCAGTTCGGAGTCACCTAGTGCAG	19500 fluorescence intensity (a.u.)
CGAAATTAATTAGCGAAATTAATTAACGCTTTACACAAGGCGGAGTCACCTAGTGCAG	64900 fluorescence intensity (a.u.)
CTTGTATGTTTGTGGATTGATATATTATATATTGATATATCGGAGTCACCTAGTGCAG	6720 fluorescence intensity (a.u.)
AATTACTGTCATGATTTGAATTTGCAATCATTTCCTGTACCGGAGTCACCTAGTGCAG	18800 fluorescence intensity (a.u.)
ACTTTTCTATTTAATTTTATCTATTTTCTTAATAACTATGCGGAGTCACCTAGTGCAG	4340 fluorescence intensity (a.u.)
CTCTTGATTGTATCCTTAGGCACTTTGTATATTCTCGAGTCGGAGTCACCTAGTGCAG	31700 fluorescence intensity (a.u.)
GGTCCAATCAACATGAATAACAAAACAAAGGAAATGGATTCGGAGTCACCTAGTGCAG	17100 fluorescence intensity (a.u.)
ACTTGACAGGAATTGCAGAAAGGCCCCTCGCCAAAACTCACGGAGTCACCTAGTGCAG	30900 fluorescence intensity (a.u.)
TTATAATTGGAAAATAAATGAAGGGTTATAATTAAATGAACGGAGTCACCTAGTGCAG	12000 fluorescence intensity (a.u.)
TTCTCTAGCCCTAAATATGCCGAAGAATATTCCATGTCTCCGGAGTCACCTAGTGCAG	64900 fluorescence intensity (a.u.)
GGCGACAAGACAGATAGACAGAAGCCATTCATATCGAACCCGGAGTCACCTAGTGCAG	5190 fluorescence intensity (a.u.)
ATGAGCCTAACCATTTCTAGTGTTACTTACTCCATTTCAGCGGAGTCACCTAGTGCAG	64200 fluorescence intensity (a.u.)
TTATCAATCTACATCGTTATAATTTAGTTCCACCGTAATTCGGAGTCACCTAGTGCAG	19800 fluorescence intensity (a.u.)
AATCAATCAATTAGTTAGAGATCAAGTTATTAGTGTCCAACGGAGTCACCTAGTGCAG	31100 fluorescence intensity (a.u.)
TTCTGTCAATTAGGTGGGTGACATGTGGATCCCACGATATCGGAGTCACCTAGTGCAG	13200 fluorescence intensity (a.u.)

Sequence	binding signal
GCGTAATTAGGCGGAGAGATTATAGGGAGAGAGATCGCGACGGAGTCACCTAGTGCAG	16700 fluorescence intensity (a.u.)
TGCTGGATTGTATTGATGTGTGTGCTTACCTAGTATAAATCGGAGTCACCTAGTGCAG	3580 fluorescence intensity (a.u.)
ACTGATTTGTTTTATTGTTTTGATTTTAATCCTCTCAATTCGGAGTCACCTAGTGCAG	38800 fluorescence intensity (a.u.)
TAAAATTAACGTGGACACTAATCTAGTTTAGACTTTGATTCGGAGTCACCTAGTGCAG	15500 fluorescence intensity (a.u.)
CATGGTGAATTGGTGATTTTATAATGATGCTAAGCTTTGACGGAGTCACCTAGTGCAG	4860 fluorescence intensity (a.u.)
AACAATTGACAAACTGATTCTGCTCGCCTCTGTCCCCTTTCGGAGTCACCTAGTGCAG	46800 fluorescence intensity (a.u.)
TTGATTAGATGCGCTGTGTGGCTTCTTGTTCAGTGACAGGCGGAGTCACCTAGTGCAG	32400 fluorescence intensity (a.u.)
GTTGGTTAATTGCAATTTAATTGTTGTATTGTAAGAGTCTCGGAGTCACCTAGTGCAG	56100 fluorescence intensity (a.u.)
GAGATCACATTAACTAATTGATTAACTAATTACTTCATCCCGGAGTCACCTAGTGCAG	29600 fluorescence intensity (a.u.)
CCCAATTGGTGATTAGATAATCCTGTCACTTTCTTCAAGTCGGAGTCACCTAGTGCAG	54100 fluorescence intensity (a.u.)
CCTAATTAATCCGTCATTAGCAAATGTTTATTGTAGCACCCGGAGTCACCTAGTGCAG	41300 fluorescence intensity (a.u.)
TTTTGATTGGCCGAGGAGAAGGCGAAACAGACTGCCACTGCGGAGTCACCTAGTGCAG	53800 fluorescence intensity (a.u.)
GGTAGTACTTAATTAATCACGCGCTAATAGACCGCTCTGTCGGAGTCACCTAGTGCAG	22600 fluorescence intensity (a.u.)
GAGATTTGTTTGATGTATCAGGGTGTCACGTTGTCATGTTCGGAGTCACCTAGTGCAG	3440 fluorescence intensity (a.u.)
GATTAATTAGGCTCAATATATTCATCTCGCGAATTAGTCCCGGAGTCACCTAGTGCAG	33000 fluorescence intensity (a.u.)
ATTGATTGATCAAGACTGCATGGCAATACTCGACGTGCTGCGGAGTCACCTAGTGCAG	64800 fluorescence intensity (a.u.)
CTCCACTAATTACTCCACCCAACCATTGGATTCAATGGGCCGGAGTCACCTAGTGCAG	21700 fluorescence intensity (a.u.)
AAACCCTTAATTGCTCATGATTTTGCCATTATAATATAGGCGGAGTCACCTAGTGCAG	44600 fluorescence intensity (a.u.)
AGGAAAATGTGGTGAGTAATTAGGTTATAATTTATTGAGTCGGAGTCACCTAGTGCAG	4100 fluorescence intensity (a.u.)
GTGTTGTGATTCAATTAATTTGGCAGACACCAATTTGCTGCGGAGTCACCTAGTGCAG	23200 fluorescence intensity (a.u.)
CGAATCTAAACAATCAATATTTAATTATACTTCCTCTAGACGGAGTCACCTAGTGCAG	12600 fluorescence intensity (a.u.)
AATGTAATGTAACAAATTTGTCTAAAAGGATTGAACTTGGCGGAGTCACCTAGTGCAG	12400 fluorescence intensity (a.u.)
